Bioassay records: PubChem BioAssay, several laboratories
Shown are actives, neighbours in structure and some others; about 27% of the full set was active somewhere.
CYP2C19 inh: blocks human cytochrome P450 2C19; P33261; CYP2C19 Supersomes, luciferin-H EGE luminescence, 30 min; inhibition, % at 5 µM; hit rate 21% among 96,000; AID 778;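 active means CYP2C19 inhibition above a set limit at 5 µM in the primary screen, cut at about 50% in these data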;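 further: plate controls were negative control wells for no effect and 2.5 mM tranylcypromine positive control for full effect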
CYP2C19 act: activators of human cytochrome P450 2C19. P33261. recombinant CYP2C19, luciferin-H EGE luminescence; stronger effect = higher value; 0 = fully inhibited enzyme, 1 = untreated enzyme. activation factor at 5 µM. 96,000 tested, under 10 active;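 active means activation factor of at least 2 at 5 µM in the primary screen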;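 further: 0 = wells with 2.5 mM tranylcypromine and 1 = vehicle-only wells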
CYP2C9 inhib: blocks human cytochrome P450 2C9 | CYP2C9 Supersomes, luciferin-H conversion, luminescence | AID 777 | hit rate 20% among 96,000 | inhibition, % at 5 µM;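 active means blocking of liver enzyme CYP2C9 beyond about 50% at 5 µM, limit read from the data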
Target sequence (P11712 whole entry, looked up): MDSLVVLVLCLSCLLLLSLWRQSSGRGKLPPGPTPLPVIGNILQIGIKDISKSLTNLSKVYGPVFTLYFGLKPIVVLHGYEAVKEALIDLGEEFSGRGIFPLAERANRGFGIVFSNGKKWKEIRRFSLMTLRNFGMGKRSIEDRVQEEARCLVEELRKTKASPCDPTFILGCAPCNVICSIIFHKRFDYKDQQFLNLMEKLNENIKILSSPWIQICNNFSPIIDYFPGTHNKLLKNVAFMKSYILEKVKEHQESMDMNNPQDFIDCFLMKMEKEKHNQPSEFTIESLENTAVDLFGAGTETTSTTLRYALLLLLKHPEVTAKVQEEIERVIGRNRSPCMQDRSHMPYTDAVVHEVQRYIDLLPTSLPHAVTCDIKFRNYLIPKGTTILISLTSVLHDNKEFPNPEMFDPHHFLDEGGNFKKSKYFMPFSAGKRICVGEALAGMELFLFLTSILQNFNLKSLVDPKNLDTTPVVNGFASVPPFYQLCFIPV
Cav3 T inh: blocks human Cav3.2 T-type calcium channel | O95180 | Cav3.2-expressing cells, Fluo-4 calcium fluorescence FDSS; stronger effect = lower value | B-score at 10 µM | hit rate 4% among 100,000 | AID 449739;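 active means single-dose well whose peak fluorescence ratio is a statistical outlier from its plate by either plate-standardised score or position-corrected B-score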
CYP2C9 activ: activators of human CYP2C9 | P11712 | recombinant CYP2C9, luciferin-H conversion, luminescence; stronger effect = higher value; factor 1 = untreated enzyme, 0 = blocked | activation factor at 5 µM | hit rate 1.4% among 96,000 | AID 1024;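 active means activation factor of 2 or more for CYP2C9 at a 5 µM dose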;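 further: 0 = sulfaphenazole-blocked wells and 1 = vehicle-only wells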
* = called active by the depositor; nt = not tested or not shown.

SMILES	CYP2C19 inh	CYP2C19 act	CYP2C9 inhib	Cav3 T inh	CYP2C9 activ
CCn1nc(C(=O)Nc2ccccc2C)c(Cl)c1Cl	48.1	0.5	54.9*	-0.551	0.5
C#CCN(C)CCCOc1ccc(Cl)cc1Cl	nt	nt	nt	-1.48	nt
O=C(CN1C(=O)NC2(CCCCCC2)C1=O)NCc1ccco1	6.6	0.9	5.9	0.79	0.9
O=C(OCC(=O)c1ccc[nH]1)c1ccc(S(=O)(=O)N2CCCCCC2)cc1	3.9	1	28.0	0.0404	0.7
CCOC(=O)C1CCN(C(c2cccnc2)c2c(NC(=O)c3ccco3)sc(C)c2C)CC1 (stereo not given)	59.7*	0.4	81.7*	nt	0.2
O=S(=O)(Nc1cccc(C(F)(F)F)c1)c1cnc[nH]1	97.7*	0	100.0*	0.224	0
O=C(/C=C/c1cccc(C(F)(F)F)c1)Nc1cccc(C(F)(F)F)c1	10.1	0.9	-186.7	-0.519	2.9*
O=C(c1cnn2c1NC(c1ccc(Br)cc1)CC2C(F)(F)F)N1CCN(C23CC4CC(CC(C4)C2)C3)CC1 (stereo not given)	nt	nt	nt	-0.012	nt
Cc1c(Cl)cccc1NC(=O)c1ccc(-n2ccnc2)nc1	99.1*	0	98.5*	1.8	0
O=S(=O)(Nc1cccnc1)c1cccc(C(F)(F)F)c1	24.0	0.8	-21.0	0.104	1.2
CCOC(=O)Nc1oc2ccccc2c(=O)c1CN1CCOCC1	0.8	1	12.1	0.511	0.9
Cc1nn2c3c(cnc2c1-c1ccc(Cl)cc1)C(=O)CC(c1ccco1)C3 (stereo not given)	-19.6	1.2	-36.8	-0.378	1.4
COc1ccc(C(=O)N2CCCC2)cc1	2.9	1	-4.8	0.437	1
Fc1ccc(CSc2nsc(SCc3ccc(F)cc3)n2)cc1	24.3	0.8	15.0	-2.02	0.8
CCOC(=O)CSC1=C(C#N)C(c2ccc(Cl)cc2)CC(=O)N1 (stereo not given)	95.5*	0	98.5*	-0.383	0
COc1ccc(/C=N/NC(=O)C(=O)NCc2cccnc2)cc1OC	-6.5	1.1	-2.4	0.349	1
CCOc1ccccc1NC(=O)c1ccc(S(=O)(=O)N2CCOCC2)cc1	3.9	1	-26.9	-2.95	1.3
O=C(CSCSCC(=O)NCC1CCCO1)NCC1CCCO1 (stereo not given)	-17.1	1.2	-5.9	nt	1.1
O=C(NNC(=O)c1sccc1-n1cccc1)c1ccc(Cl)cc1	6.1	0.9	-170.8	0.511	2.7*
Cc1cc2c(c(SCC(=O)NCCc3ccccc3)n1)C(=O)OC2	29.6	0.7	12.4	0.768	0.9
COc1ccc(OC)c(C(c2nnnn2C2CCCC2)N2CCc3ccccc3C2)c1 (stereo not given)	80.1*	0.2	54.0*	nt	0.5
CCOc1ccccc1NC(=O)CCC(=O)Nc1ccccc1OCC	47.1	0.5	-165.9	0.412	2.7*
CCN(CC)c1ccc2cc(C(C)=O)c(=O)oc2c1	12.0	0.9	-10.1	-10.3*	1.1
O=C(NCCn1ccc2ccccc21)c1ccc2c(c1)OCO2	65.0*	0.3	13.0	0.152	0.9
Oc1c(Cl)cc(Cl)cc1/C=N/c1nccs1	-2.4	1	10.6	-9.33*	0.9
SMILES	CYP2C19 inh	CYP2C19 act	CYP2C9 inhib	Cav3 T inh	CYP2C9 activ
CCC(C)NC(=O)CSc1ccc(NC(C)=O)cc1 (stereo not given)	19.8	0.8	28.0	0.415	0.7
Cc1cc(-n2nc(C)cc2C)n2nc(C)c(-c3ccc(Cl)cc3)c2n1	-17.0	1.2	24.8	0.914	0.8
O=C(O)c1ccc(COc2c(F)c(F)cc(F)c2F)cc1	-5.7	1.1	-6.8	0.236	1.1
Cc1ccsc1C(=O)Nc1cc(C(C)(C)C)nn1-c1ccccc1	25.8	0.7	23.1	0.551	0.8
C=CCSc1nc2c(c(=O)n(C)c(=O)n2C)n1CC	14.4	0.9	2.1	-0.00658	1
O=C1C2C3C=CC(C3)C2C(=O)N1CCc1ccccc1 (stereo not given)	90.3*	0.1	35.0	1.44	0.7
CCCc1cc(=O)oc2cc(C)cc(O)c12	25.1	0.7	-30.7	-1.47	1.3
CCCOC(=O)c1c(NC(=O)CSc2nc(-c3ccco3)cc(C(F)(F)F)n2)sc(C(=O)OC)c1C	22.1	0.8	69.5*	-5.22*	0.3
Cc1ccc2nc(SCC(=O)N3c4ccccc4CC3C)c(C)cc2c1 (stereo not given)	37.6	0.6	67.3*	-1.96	0.3
CCOC(=O)C1CCCN(S(=O)(=O)c2cc(Br)cc3c2N(C(=O)C2CC2)CC3)C1 (stereo not given)	38.3	0.6	-192.9	0.372	2.9*
C[C@@H]1CCC[C@@]2(O[C@H](CCO)C[C@H](O)[C@H]2O)O1	nt	nt	nt	1.59	nt
Cc1ccc(CSc2nnc(NC(=O)C3COc4ccccc4O3)s2)cc1 (stereo not given)	-12.3	1.1	-2.0	nt	1
C=C1CCC(C)C(C)(CCC2=CCOC2=O)C/C=C\C=C/1C(=O)O (stereo not given)	nt	nt	nt	-3.88*	nt
Cc1ccc(Cl)cc1Nc1nc(-c2sc(NC(=O)c3ccccc3)nc2C)cs1	52.1*	0.5	76.6*	-0.0413	0.2
COc1ccccc1C1=NOC(C)(c2nnc(-c3cccc(Cl)c3)o2)C1 (stereo not given)	nt	nt	nt	-0.275	nt
O=C(Nc1ccccc1)[C@@H]1CC=C[C@@H]2CCN(Cc3ccc(Cl)c(Cl)c3)C(=O)[C@@H]21	nt	nt	nt	-2.3	nt
CCOC(=O)C1=C(C)N=C2c3ccccc3C(=O)C2C1c1ccc(Cl)cc1 (stereo not given)	2.5	1	25.1	0.184	0.7
Cc1cc(Nc2nnnn2-c2ccccc2)n(-c2ccc(Cl)cc2)n1	65.1*	0.3	31.5	-0.638	0.7
C/C(=N\Nc1cc(Cl)nc(C)n1)c1ccc(C)cc1	nt	nt	nt	-1.47	nt
Cc1ccc(S(=O)(=O)Cn2nnnc2C(CC(C)C)N2CCN(c3ccc(F)cc3)CC2)cc1 (stereo not given)	23.4	0.8	42.4	-1.29	0.6
Cc1nn(Cc2cccc(C(=O)NC34CC5CC(CC(C5)C3)C4)c2)c(C)c1Br	nt	nt	nt	-6.37*	nt
COc1ccc(/C=N/Nc2ncc(-c3ccccc3)cn2)c(OC)c1	nt	nt	nt	-0.699	nt
COc1cc(OC)c2c(O)c3c(c(-c4c5c(c(O)c6c(OC)cc(OC)cc46)CO[C@@H](C)[C@H]5O)c2c1)[C@H](O)[C@H](C)OC3	nt	nt	nt	-1.26	nt
Cc1c(C(=O)NC(C)C)sc2ncn(CC(=O)N3CCC(C)CC3)c(=O)c12	38.7	0.6	62.6*	1.25	0.4
COCCn1nnnc1C(c1cccs1)N1CCN(c2cc(C)ccc2C)CC1 (stereo not given)	38.3	0.6	61.9*	-4.29*	0.4
CCOC(=O)Cc1csc(NC(=O)COc2ccccc2OC)n1	22.1	0.8	26.5	1.07	0.7
c1ccn2c(SCc3ccc4c(c3)OCO4)nnc2c1	65.3*	0.3	8.1	-0.133	0.9
CCC1=C(OC(=O)N(CC)CC)N2C(=O)OC(=NCC(=O)OC)[C@]2(Cc2ccccc2)[C@H]2C1=CC[C@H]1C(=O)N(CC(=O)OC)C(=O)[C@H]12	nt	nt	nt	-1.43	nt
COc1ccc(C(Cl)=C(c2ccc(OC)cc2)c2ccc(OC)cc2)cc1	nt	nt	nt	-4.06	nt
CSc1ccc(C2C(C#N)=C(N)N(c3ccccc3)C3=C2C(=O)CCC3)cc1 (stereo not given)	74.0*	0.3	90.4*	nt	0.1
